According to PubChem BioAssay (NCATS):
Values joined by “and” are separate entries in the source; they are usually repeats but may differ in a detail not shown here. Equal values may be shown once. Results filed as inconclusive are left out. Entries that show only a call come without a potency. Values without a mark were called inactive. Active and inactive are the calls of the source. Calls follow the shape of the dose curve; as a rule, active = well fitted curve in the direction sought with a large enough effect; inconclusive = small, poorly fitted or top-dose-only effect, or another doubt; inactive = no such curve, though single readings can be large; an effect the other way counts as inactive or inconclusive.

Legend:
[1] = target: Cytochrome P450 3A7 (Homo sapiens) (UniProt P24462); assay: Cytochrome P450 family 3 subfamily A member 7 (CYP3A7) small molecule antagonists: luciferase biochemical qHTS assay (AID 1963596); also: nearly all actives have a fitted effect of over 40% in size; also: potency is read from the fitted curve at half-maximal effect
In short: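 In this luminescent screen, enzyme and proluciferin substrate meet test compound for 10 min before NADPH regeneration solution drives a 1 h room-temperature reaction; detection reagent halts turnover and luminescence is read 20 min later.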

[2] = Viability qHTS for spleen associated tyrosine kinase inhibitor (SYKi) drug resistant MV4-11 cells (AID 1963824); also: nearly all actives have a fitted effect of over 35% in size; also: potency is read from the fitted curve at half-maximal effect
In short: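 SYK inhibitor-resistant MV4-11 AML cells, 500 per well, added to predispensed compounds and incubated 72 hr at 37 C, 5% CO2. Viability measured by CellTiter-Glo luminescence after 10 min at room temperature.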

[3] = Quantitative highthroughput screen to assess conditional lethalithy of NOMO1 cells grown in RPMI1640 with untreated serum (RPMI+s) (AID 1963876); also: nearly all actives have a fitted effect of over 35% in size; also: potency is read from the fitted curve at half-maximal effect
In short: (§1)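 Each medium arm—HPLM with 10% dialyzed FBS, or RPMI1640 with 5 mM glucose and 10% untreated or dialyzed FBS—was screened against an 11-point, 3-fold compound titration for 48 h at 37 °C, with CellTiter-Glo luminescence as endpoint.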

[4] = Quantitative highthroughput screen to assess conditional lethalithy of NOMO1 cells grown in Human Plasma-Like Medium with dialyzed fetal bovine serum (HPLM+ds) (AID 1963878); also: nearly all actives have a fitted effect of over 35% in size
In short: as §1

[5] = Quantitative highthroughput screen to assess conditional lethalithy of P12 Ichikawa cells grown in Human Plasma-Like Medium with dialyzed fetal bovine serum (HPLM+ds) (AID 1963879); settings: Potency: viability; also: nearly all actives have a fitted effect of over 35% in size; also: potency is read from the fitted curve at half-maximal effect; as to Viability: series mostly up to about 46 µM
In short: as §1

[6] = Quantitative highthroughput screen to assess conditional lethalithy of P12 Ichikawa cells grown in RPMI1640 with dialyzed fetal bovine serum (RPMI+ds) (AID 1963880); settings: Potency: P12-Ichikawa viability; also: nearly all actives have a fitted effect of over 35% in size; also: potency is read from the fitted curve at half-maximal effect
In short: as §1

[7] = Quantitative highthroughput screen to assess conditional lethalithy of P12 Ichikawa cells grown in RPMI1640 with untreated serum (RPMI+s) (AID 1963881); settings: Potency: viability; also: nearly all actives have a fitted effect of over 35% in size; also: potency is read from the fitted curve at half-maximal effect; as to Viability: series mostly up to about 46 µM
In short: as §1

[8] = Quantitative highthroughput screen to assess conditional lethalithy of SEM cells grown in Human Plasma-Like Medium with dialyzed fetal bovine serum (HPLM+ds) (AID 1963882); also: nearly all actives have a fitted effect of over 35% in size; also: potency is read from the fitted curve at half-maximal effect; as to Viability: series mostly up to about 46 µM
In short: as §1

[9] = Cellular viability qHTS for adrenocortical cancer (ACC) cell line SW-13 (AID 1963989); settings: SW-13 ACC cells viability, CellTiter-Glo, 48 h; activity (max response): stronger effect = lower value; also: nearly all actives have a fitted effect of over 65% in size; also: potency is read from the fitted curve at half-maximal effect;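 as to activity (max response): cells grown in serum-free medium with ITS supplement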
In short: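 Luminescent ATP read-out (CellTiter-Glo, 20 min at room temperature) measured metabolically competent SW-13 cells after 48 h compound treatment. Final concentrations spanned up to 46 uM; bortezomib served as positive control.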

[10] = Cellular viability qHTS for adrenocortical cancer (ACC) cell line NCI-H295R (AID 1963990); also: nearly all actives have a fitted effect of over 60% in size; also: potency is read from the fitted curve at half-maximal effect
In short: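 IC50 and maximal efficacy derive from four-parameter logistic modelling of titration curves, with reads scaled between DMSO-only wells (0%) and doxorubicin hydrochloride (100% inhibition). Compounds spanned up to 46 uM over 48 h.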

[11] = Quantitative highthroughput screen to assess conditional lethalithy of NOMO1 cells grown in RPMI1640 with dialyzed fetal bovine serum (RPMI+ds) (AID 1963877); also: nearly all actives have a fitted effect of over 30% in size; also: potency is read from the fitted curve at half-maximal effect; as to Viability: series mostly up to about 46 µM
In short: as §1

[12] = Quantitative highthroughput screen to assess conditional lethalithy of SEM cells grown in RPMI1640 with unreated serum (RPMI+s) (AID 1963883); also: nearly all actives have a fitted effect of over 35% in size; also: potency is read from the fitted curve at half-maximal effect
In short: as §1

[13] = Quantitative highthroughput screen to assess conditional lethalithy of SEM cells grown in RPMI1640 with dialyzed fetal bovine serum (RPMI+ds) (AID 1963884); also: nearly all actives have a fitted effect of over 35% in size; also: potency is read from the fitted curve at half-maximal effect; as to Viability: series mostly up to about 46 µM
In short: as §1

Chain of Cytochrome P450 3A7 (Homo sapiens) (P24462 whole entry, looked up): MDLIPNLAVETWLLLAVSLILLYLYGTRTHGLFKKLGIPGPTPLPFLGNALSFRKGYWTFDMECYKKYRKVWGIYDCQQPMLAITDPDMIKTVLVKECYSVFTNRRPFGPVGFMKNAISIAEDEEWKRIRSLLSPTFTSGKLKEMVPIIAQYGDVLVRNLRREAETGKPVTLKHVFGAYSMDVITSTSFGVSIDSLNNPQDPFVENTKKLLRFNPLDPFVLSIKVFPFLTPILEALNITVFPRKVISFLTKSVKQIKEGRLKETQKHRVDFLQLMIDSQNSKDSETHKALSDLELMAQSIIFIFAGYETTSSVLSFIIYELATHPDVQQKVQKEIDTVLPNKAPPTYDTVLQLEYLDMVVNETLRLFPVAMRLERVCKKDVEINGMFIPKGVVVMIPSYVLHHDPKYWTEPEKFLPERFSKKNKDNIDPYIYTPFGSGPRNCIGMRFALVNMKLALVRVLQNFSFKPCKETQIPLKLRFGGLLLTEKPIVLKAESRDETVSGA

CCOC(=O)C1=C(N)Oc2ccc(Br)cc2C1C(C#N)C(=O)OCC (centres undefined)
Potency [1]: inactive
Potency [2]: 8.33 µM (active) and 11.6 µM (active)
Potency [3]: inactive
Potency [4]: inactive
Potency [5]: inactive
Potency [6]: inactive
Potency [7]: inactive
Potency [8]: inactive
activity (max response) [9]: -2.87%
Potency [10]: inactive

NC(=O)c1cnccn1
Potency [1]: inactive
Potency [2]: inactive
Potency [3]: inactive
Potency [11]: inactive
Potency [4]: inactive
Potency [5]: inactive
Potency [6]: inactive
Potency [7]: inactive
Potency [12]: inactive
Potency [13]: inactive
activity (max response) [9]: 14.3% and 8.02%
Potency [10]: inactive

COc1ccc(/C(C)=C/C(=O)O)c(OC)c1
Potency [1]: inactive
Potency [2]: inactive
activity (max response) [9]: 9.2%

CS(=O)(=O)N1CCc2c(-c3cnc(N)nc3)nc(N3CCOCC3)nc21
Potency [1]: inactive
Potency [2]: 4.17 µM (active)
Potency [3]: 8330 nM (active)
Potency [5]: inactive
Potency [12]: 4690 nM (active)
Potency [10]: 708 nM (active)

CCc1cc2c(=O)c(-c3nc4ccccc4s3)coc2c(CN2CCCCC2)c1O
Potency [1]: inactive
Potency [2]: inactive

C#CCC(Cc1cnc2nc(N)nc(N)c2n1)c1ccc(C(=O)N[C@@H](CCC(=O)O)C(=O)O)cc1 (some centres undefined)
Potency [1]: inactive
Potency [2]: 0.0021 µM (active)
Potency [3]: 187 nM (active)
Potency [5]: 37.2 nM (active)
Potency [12]: 59 nM (active)
Potency [9]: 35.5 nM (active)
Potency [10]: 15.8 nM (active)

CNc1nc(Nc2cnn([C@H]3CCN(C4COC4)C[C@@H]3F)c2Cl)ncc1C(F)(F)F
Potency [1]: inactive
Potency [2]: 1.86 µM (active)
Potency [3]: 1660 nM (active)
Potency [13]: 2340 nM (active)
Potency [10]: inactive

CC1(C)CC(=O)c2c(C(F)(F)F)nn(-c3ccc(C(N)=O)c(NC4CCC(OC(=O)CN)CC4)c3)c2C1 (centres undefined)
Potency [1]: 15100 nM (active)
Potency [2]: 51.7 nM (active) and 37.2 nM (active)
Potency [3]: 372 nM (active)
Potency [11]: 296 nM (active)
Potency [8]: 264 nM (active)
Potency [12]: 264 nM (active)
Potency [13]: 296 nM (active)
Potency [9]: 282 nM (active)
Potency [10]: 501 nM (active)

CCCc1nc(C(C)(C)O)c(C(=O)O)n1Cc1ccc(-c2ccccc2-c2nn[nH]n2)cc1
Potency [1]: inactive
Potency [2]: inactive
Potency [3]: inactive
Potency [11]: inactive
Potency [4]: inactive
Potency [5]: inactive
Potency [6]: inactive
Potency [7]: inactive
Potency [8]: inactive
Potency [12]: inactive
Potency [13]: inactive
Potency [10]: inactive

C[C@H]1c2cccc(O)c2C(O)=C2C(=O)[C@]3(O)C(O)=C(C(N)=O)C(=O)[C@@H](N(C)C)[C@@H]3[C@@H](O)[C@@H]21
Potency [1]: inactive
Potency [2]: 14.8 µM (active)
Potency [3]: inactive
Potency [11]: inactive
Potency [4]: inactive
Potency [5]: inactive
Potency [6]: 16600 nM (active)
Potency [7]: 18700 nM (active)
Potency [8]: inactive
Potency [12]: inactive
activity (max response) [9]: -2.36% and -5.39%
Potency [10]: inactive

COc1ccccc1OCC(O)COC(N)=O (centres undefined)
Potency [1]: inactive
Potency [2]: inactive
Potency [3]: inactive
Potency [11]: inactive
Potency [6]: inactive
Potency [7]: inactive
Potency [8]: inactive
Potency [12]: inactive
Potency [13]: inactive
activity (max response) [9]: -1.45%
Potency [10]: inactive

COc1cc(OC)c(NC(=O)c2ccc(Cc3cc4c(cc3C)C(C)(C)CCC4(C)C)o2)c(OC)c1
Potency [1]: inactive
Potency [2]: 11.6 µM (active)

CCCCc1ccc2nc(NC(=O)OC)[nH]c2c1
Potency [1]: inactive
Potency [2]: 0.118 µM (active)
Potency [5]: 93.5 nM (active)
Potency [7]: 83.3 nM (active)
Potency [12]: 59 nM (active)
Potency [13]: 41.8 nM (active)
Potency [9]: 51.7 nM (active) and 282 nM (active)
Potency [10]: 103 nM (active) and 224 nM (active)

Cc1oc(=O)oc1CN1CCN(c2cc3c(cc2F)c(=O)c(C(=O)O)c2n3C(C)S2)CC1 (centres undefined)
Potency [1]: inactive
Potency [2]: 18.6 µM (active)
Potency [3]: inactive
Potency [5]: inactive
Potency [6]: inactive
Potency [7]: inactive
Potency [10]: inactive

CCN(CC)CCCC(C)Nc1nc(C)cc(Nc2ccc3nc(C)cc(N)c3c2)n1 (centres undefined)
Potency [1]: inactive
Potency [2]: 16.6 µM (active)
Potency [3]: inactive
Potency [11]: inactive
Potency [4]: inactive
Potency [5]: inactive
Potency [6]: inactive
Potency [7]: inactive
Potency [8]: inactive
Potency [12]: inactive
Potency [13]: inactive
Potency [10]: inactive

O=C(c1ccccc1)c1ccc2n1CCC2C(=O)O (centres undefined)
Potency [1]: inactive
Potency [2]: inactive
Potency [3]: inactive
Potency [5]: 2350 nM (active)
Potency [6]: 4180 nM (active)
Potency [7]: 3720 nM (active)
Potency [13]: 4690 nM (active)
activity (max response) [9]: 8.29% and -6.52%
Potency [10]: inactive

CNS(=O)(=O)Cc1ccc2[nH]cc(CCN(C)C)c2c1
Potency [1]: inactive
Potency [2]: inactive
Potency [3]: inactive
Potency [11]: inactive
Potency [4]: inactive
Potency [5]: inactive
Potency [6]: inactive
Potency [7]: inactive
Potency [8]: inactive
Potency [12]: inactive
Potency [13]: inactive
activity (max response) [9]: 3.13%
